Publication PMC5540273 (PLoS ONE, 2017)

What was measured:
Conditions in all cases: concentration: 1 μM, replicates: in singlicate; n = 1
[1] = test system: EIF2AK1
[2] = test system: EPHA1
[3] = test system: EPHA2
[4] = test system: EPHA3
[5] = test system: EPHA4
[6] = test system: EPHA5
[7] = test system: EPHA6
[8] = test system: EPHA7
[9] = test system: EPHA8
[10] = test system: EPHB1
[11] = test system: EPHB2
[12] = test system: EPHB3
[13] = test system: EPHB4
[14] = test system: EPHB6
[15] = test system: ERBB2
[16] = test system: ERBB3
[17] = test system: ERBB4
[18] = test system: T1, ERK1
T1 construct: gene MAPK3

[19] = test system: T2, ERK2
T2 construct: gene MAPK1

[20] = test system: T3, ERK3
T3 construct: gene MAPK6
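Also: KINOMEscan kinase panel screen.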

Compound | %Inh [1] [%] | %Inh [2] [%] | %Inh [3] [%] | %Inh [4] [%] | %Inh [5] [%] | %Inh [6] [%] | %Inh [7] [%] | %Inh [8] [%] | %Inh [9] [%] | %Inh [10] [%] | %Inh [11] [%] | %Inh [12] [%] | %Inh [13] [%] | %Inh [14] [%] | %Inh [15] [%] | %Inh [16] [%] | %Inh [17] [%] | %Inh [18] [%] | %Inh [19] [%] | %Inh [20] [%]
Fc1cccc(COc2ccc(Nc3ncnc4cc[nH]c34)cc2Cl)c1 | 23 | 2 | 15 | 0 | 18 | 20 | 7 | 4 | 1 | 9 | 20 | 0 | 22 | 19 | 100 | 11 | 83 | 8 | 24 | 22
Clc1ccc(-c2cc(-c3c[nH]nc3-c3ccccn3)ccn2)cc1 [GW681251] | 0 | 0 | 8 | 0 | 2 | 0 | 10 | 0 | 0 | 7 | 31 | 15 | 1 | 0 | 17 | 0 | 0 | 0 | 0 | 8
O=c1cc(N2CCOCC2)nc2n(Cc3cccc(Cl)c3)ccn12 [GSK2296823] | 7 | 17 | 14 | 82 | 20 | 0 | 19 | 7 | 17 | 8 | 0 | 15 | 9 | 56 | 0 | 0 | 100 | 0 | 0 | 0
CCc1nc(-c2cccc(N(C)S(=O)(=O)c3ccccc3)c2)c(-c2ccnc(Nc3ccc(N4CCN(C(C)=O)CC4)nc3)n2)s1 [GSK1645895] | 0 | 29 | 0 | 14 | 0 | 0 | 2 | 5 | 25 | 7 | 0 | 0 | 0 | 96.9 | 17 | 0 | 26 | 0 | 0 | 0
Cl.c1ccc(Cn2ncc3cc(Nc4ncnc5ccccc45)ccc32)cc1 [GW273749] | 0 | 28 | 0 | 0 | 4 | 0 | 0 | 7 | 17 | 0 | 0 | 0 | 10 | 31 | 100 | 68 | 96.2 | 0 | 0 | 57
Cl.Fc1ccccc1COc1ccc(Nc2ncnc3ccc(-c4nnc(C(F)(F)F)o4)cc23)cc1Cl [GW424170] | 0 | 19 | 0 | 0 | 3 | 0 | 0 | 3 | 0 | 19 | 0 | 2 | 0 | 0 | 96.7 | 0 | 70 | 0 | 0 | 7
O=C(Nc1ccccc1F)NC1CCN(c2ccnc(Nc3ccc(F)cc3)n2)C1 (stereo not shown) [GSK1379722] | 0 | 0 | 8 | 0 | 0 | 0 | 4 | 5 | 14 | 11 | 0 | 17 | 0 | 17 | 30 | 3 | 0 | 100 | 0 | 13
CCC(CC)(CC)n1cnc2c(N)ncnc21 [SKF-97620] | 30 | 0 | 100 | 11 | 15 | 0 | 16 | 22 | 23 | 9 | 0 | 18 | 0 | 9 | 20 | 46 | 32 | 0 | 0 | 0
